Measurements from PubChem BioAssay AID1159580 (chemical genetic matrix, 2015).
“And” between values parts separate entries of the source, which are not always exact repeats. Equal values may be shown once. The whole screen tested about 5,500 compounds, of which about 2,000 (36%) were called active. Not shown: some 18% with an inconclusive outcome. Cut-off read from the data, not from the text of the source: active = normalized growth mostly below about 0.91 (no sharp cut-off); inconclusive = no clear call, values can overlap the other calls; inactive = mostly above about 0.92. Some of the results follow.

Test: chemical genetic growth profiling, strain panel (AID 1159580);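 note: tested at 20 µM; growth read once vehicle control cultures reached saturation at 30 °C; 1 = growth at the plate median or of vehicle wells; lower values mean less growth of the strain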
Conditions: S. cerevisiae deletion strains, growth OD

Measured: normalized growth

CC(C)=CCCC1(C)C=Cc2c(O)c3c(c(CC=C(C)C)c2O1)OC12C(=CC4CC1C(C)(C)OC2(C/C=C(/C)C(=O)O)C4O)C3=O (configuration not stated)
inactive: locus YBR021W, strain FUR4, active compounds read low 1.02 | locus YBR229C, strain ROT2, active compounds read low 0.947 | locus YCL029C, strain bik1, active compounds read low 0.946 | locus YDL035C, strain GPR1, active compounds read low 0.953 | locus YDL074C, strain BRE1, active compounds read low 1.03 | locus YDL101C, strain DUN1, active compounds read low 0.944 | locus YDL134C, strain PPH21, active compounds read low 0.949 | locus YDL185W, strain tfp1, active compounds read low 0.955 | locus YDL192W, strain arf1, active compounds read low 0.945 | locus YDR101C, strain arx1, active compounds read low 0.929 | locus YDR162C, strain NBP2, active compounds read low 0.862 | locus YDR318W, strain mcm21, active compounds read low 0.931 | locus YDR388W, active compounds read low 0.942 | locus YER110C, active compounds read low 0.952 | locus YER155C, strain BEM2, active compounds read low 1.01 | locus YER167W, strain BCK2, active compounds read low 0.995 | locus YGL078C, strain dbp3, active compounds read low 0.967 | locus YGL248W, strain PDE1, active compounds read low 0.946 | locus YGR078C, strain PAC10, active compounds read low 1.01 | locus YGR135W, strain pre9, active compounds read low 1 | locus YGR252W, strain gcn5, active compounds read low 1.06 | locus YHR030C, strain SLT2, active compounds read low 0.983 and 0.976 | locus YHR079C, strain IRE1 (second series), active compounds read low 0.944 | locus YHR079C, strain IRE1, active compounds read low 0.971 | locus YHR094C, strain hxt1, active compounds read low 0.958 | locus YHR129C, strain ARP1, active compounds read low 0.955 | locus YHR200W, strain rpn10, active compounds read low 0.938 | locus YIL066C, strain RNR3, active compounds read low 0.924 | locus YIL073C, strain SPO22, active compounds read low 1.06 | locus YIL125W, strain kgd1, active compounds read low 0.936 | locus YIR030C, strain dcg1, active compounds read low 0.966 | locus YJL095W, strain BCK1, active compounds read low 0.938 and 0.988 | locus YJL134W, strain LCB3, active compounds read low 0.976 | locus YJL168C, strain set2, active compounds read low 0.99 | locus YJL187C, strain SWE1 (second series), active compounds read low 0.929 | locus YJR043C, strain POL32, active compounds read low 0.963 | locus YJR066W, strain TOR1, active compounds read low 0.949 | locus YKL009W, strain mrt4, active compounds read low 0.953 | locus YKL068W, active compounds read low 0.98 | locus YKL085W, strain MDH1 (second series), active compounds read low 0.962 | locus YKL085W, strain MDH1, active compounds read low 0.962 | locus YLR039C, strain RIC1, active compounds read low 0.883 | locus YLR058C, strain SHM2, active compounds read low 0.931 | locus YLR102C, strain apc9, active compounds read low 0.966 | locus YLR113W, strain HOG1, active compounds read low 0.911 | locus YLR330W, strain CHS5, active compounds read low 0.991 | locus YLR371W, strain rom2, active compounds read low 0.964 | locus YML016C, strain PPZ1, active compounds read low 0.963 | locus YML032C, strain rad52, active compounds read low 0.945 | locus YML124C, strain tub3, active compounds read low 0.952 | locus YMR078C, strain ctf18, active compounds read low 0.967 | locus YMR223W, strain ubp8, active compounds read low 0.956 | locus YMR263W, strain SAP30, active compounds read low 0.971 | locus YMR307W, strain GAS1, active compounds read low 1.03 | locus YNL067W, strain RPL9B, active compounds read low 0.985 | locus YNL128W, strain TEP1, active compounds read low 0.921 | locus YNL183C, strain NPR1, active compounds read low 0.917 | locus YNL233W, strain BNI4, active compounds read low 1.02 | locus YNL250W, strain rad50, active compounds read low 0.951 | locus YNL271C, strain bni1, active compounds read low 0.947 | locus YNL298W, strain CLA4, active compounds read low 0.955 | locus YNL322C, strain KRE1, active compounds read low 0.986 | locus YNR052C, strain pop2, active compounds read low 0.961 | locus YOL012C, strain htz1 0.366 | locus YOL147C, strain pex11, active compounds read low 0.97 | locus YOR061W, strain CKA2, active compounds read low 0.924 | locus YOR069W, strain VPS5, active compounds read low 0.979 | locus YOR136W, strain idh2, active compounds read low 0.962 | locus YOR144C, strain elg1, active compounds read low 0.966 | locus YOR231W, strain MKK1, active compounds read low 0.942 | locus YOR316C, strain cot1, active compounds read low 0.956 | locus YPL055C, strain LGE1, active compounds read low 0.949 | locus YPL241C, strain CIN2, active compounds read low 0.98 | locus YPL256C, strain CLN2, active compounds read low 0.955 | locus YPR119W, strain clb2, active compounds read low 0.966 | locus YPR141C, strain kar3, active compounds read low 0.954 | locus YPR167C, strain met16, active compounds read low 0.984 | strain wtn01, active compounds read low 0.911
active: locus YDR502C, strain sam2, active compounds read low 0.917 | locus YGL086W, strain mad1, active compounds read low 0.925 | locus YKR001C, strain vps1, active compounds read low 0.849 | locus YLR268W, strain sec22, active compounds read low 0.883 | locus YLR418C, strain cdc73, active compounds read low 0.787 | locus YNL307C, strain MCK1, active compounds read low 0.72 | locus YOR184W, strain ser1, active compounds read low 0.803 | locus YPR163C, strain tif3, active compounds read low 0.909

CC1OC(=O)C(C(C)C)NC(=O)C(C(C)C)OC(=O)C(C(C)C)NC(=O)C(C)OC(=O)C(C(C)C)NC(=O)C(C(C)C)OC(=O)C(C(C)C)NC(=O)C(C)OC(=O)C(C(C)C)NC(=O)C(C(C)C)OC(=O)C(C(C)C)NC1=O (configuration not stated)
active: locus YAL021C, strain ccr4, active compounds read low 0.202 | locus YAL026C, strain drs2, active compounds read low 0.544 | locus YAL030W, strain snc1, active compounds read low 0.326 | locus YBL061C, strain skt5, active compounds read low 0.229 | locus YBR009C, strain hhf1, active compounds read low 0.223 | locus YBR023C, strain chs3, active compounds read low 0.23 | locus YBR171W, strain sec66, active compounds read low 0.54 | locus YBR231C, strain swc5, active compounds read low 0.286 | locus YBR279W, strain paf1, active compounds read low 0.544 | locus YCL011C, strain gbp2, active compounds read low 0.28 | locus YCL016C, strain dcc1, active compounds read low 0.238 | locus YCL069W, strain vba3, active compounds read low 0.51 | locus YCR088W, strain abp1, active compounds read low 0.51 | locus YDL005C, strain med2, active compounds read low 0.332 | locus YDL040C, strain nat1, active compounds read low 0.468 | locus YDR001C, strain nth1, active compounds read low 0.615 | locus YDR069C, strain doa4, active compounds read low 0.383 | locus YDR137W, strain rgp1, active compounds read low 0.144 | locus YDR159W, strain sac3, active compounds read low 0.318 | locus YDR195W, strain ref2 0.336 | locus YDR297W, strain sur2, active compounds read low 0.404 | locus YDR334W, strain swr1, active compounds read low 0.494 | locus YDR335W, strain msn5, active compounds read low 0.697 | locus YDR392W, strain spt3, active compounds read low 0.148 | locus YEL003W, strain gim4, active compounds read low 0.357 | locus YEL037C, strain rad23, active compounds read low 0.673 | locus YEL061C, strain CIN8 (second series), active compounds read low 0.448 | locus YER015W, strain faa2, active compounds read low 0.205 | locus YER016W, strain bim1, active compounds read low 0.259 | locus YER111C, strain swi4, active compounds read low 0.639 | locus YER155C, strain BEM2 (second series), active compounds read low 0.6 | locus YFR010W, strain ubp6, active compounds read low 0.535 | locus YGL167C, strain pmr1, active compounds read low 0.166 | locus YGL173C, strain kem1, active compounds read low 0.157 | locus YGL227W, strain vid30, active compounds read low 0.599 | locus YGL240W, strain doc1, active compounds read low 0.112 | locus YGL253W, strain hxk2, active compounds read low 0.243 | locus YHR013C, strain ard1, active compounds read low 0.159 | locus YHR027C, strain rpn1, active compounds read low 0.331 | locus YHR142W, strain chs7, active compounds read low 0.342 | locus YJL092W, strain hpr5, active compounds read low 0.556 | locus YJL095W, strain BCK1 (second series), active compounds read low 0.266 | locus YJL115W, strain asf1, active compounds read low 0.79 | locus YJL129C, strain trk1, active compounds read low 0.251 | locus YJL154C, strain vps35, active compounds read low 0.688 | locus YJL164C, strain tpk1, active compounds read low 0.267 | locus YJL166W, strain qcr8, active compounds read low 0.115 | locus YJL187C, strain SWE1, active compounds read low 0.343 | locus YKL160W, strain elf1, active compounds read low 0.278 | locus YKR026C, strain gcn3, active compounds read low 0.65 | locus YKR091W, strain srl3, active compounds read low 0.476 | locus YLL001W, strain dnm1, active compounds read low 0.499 | locus YLL026W, active compounds read low 0.301 | locus YLL041C, strain sdh2, active compounds read low 0.368 | locus YLR027C, strain aat2, active compounds read low 0.27 | locus YLR221C, strain rsa3, active compounds read low 0.326 | locus YLR258W, strain gsy2, active compounds read low 0.349 | locus YLR262C, strain YPT6 (second series), active compounds read low 0.132 | locus YLR320W, strain mms22, active compounds read low 0.18 | locus YLR342W, strain FKS1, active compounds read low 0.115 | locus YLR370C, strain arc18, active compounds read low 0.395 | locus YLR384C, strain iki3, active compounds read low 0.464 | locus YML120C, strain ndi1, active compounds read low 0.389 | locus YMR058W, strain fet3, active compounds read low 0.486 | locus YMR125W, strain sto1, active compounds read low 0.835 | locus YMR129W, active compounds read low 0.411 | locus YMR205C, strain PFK2, active compounds read low 0.278 | locus YMR231W, strain pep5, active compounds read low 0.193 | locus YNL071W, strain lat1, active compounds read low 0.0873 | locus YNL209W, strain ssb2, active compounds read low 0.237 | locus YNL322C, strain KRE1 (second series), active compounds read low 0.463 | locus YNR049C, strain mso1, active compounds read low 0.563 | locus YOR001W, strain rrp6, active compounds read low 0.497 | locus YOR070C, strain gyp1, active compounds read low 0.216 | locus YOR080W, strain dia2, active compounds read low 0.381 | locus YOR083W, strain WHI5, active compounds read low 0.318 | locus YOR106W, strain vam3, active compounds read low 0.331 | locus YOR265W, strain rbl2, active compounds read low 0.288 | locus YOR270C, strain vph1, active compounds read low 0.227 | locus YOR290C, strain snf2, active compounds read low 0.61 | locus YPL051W, strain arl3, active compounds read low 0.125 | locus YPL078C, strain atp4, active compounds read low 0.14 | locus YPL106C, strain sse1, active compounds read low 0.359 | locus YPL240C, strain hsp82, active compounds read low 0.412
inactive: locus YLR357W, strain rsc2, active compounds read low 0.891 | locus YNL248C, strain rpa49, active compounds read low 0.944
